Only some compounds are listed: those with a hit (about 8.9% of all), similar ones and a draw of the others.
KB-3-1 cytotox = qHTS assay for MDR1-selective chemotherapeutics: Primary screen using the parental adenocarcinoma cell KB-3-1; KB-3-1 viability, CellTiter-Glo ATP luminescence, 72 h; Potency, µM (series often up to 46.1 µM), usual class: cytotoxic; 400,000 tested, 1.4% active; further: nearly all actives have a fitted effect of over 60% in size
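Viability of parental KB-3-1 cells, measured by CellTiter-Glo luminescence, followed a 72 h incubation at 37 °C with pinned compounds in phenol-red-free DMEM containing 10% FBS.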
D3 antag = qHTS of D3 Dopamine Receptor Antagonist: qHTS. D(3) dopamine receptor (Homo sapiens), P35462. D3R cells, DiscoveRx beta-arrestin luminescence, antagonist mode; active compounds read low. max response, negative = inhibition, %. 360,000 tested, 2.5% active. AID 652054, 2013; in the data active means max response below about -50%; inconclusive means no clear call, values can overlap the other calls
Target sequence (P35462 whole entry, looked up): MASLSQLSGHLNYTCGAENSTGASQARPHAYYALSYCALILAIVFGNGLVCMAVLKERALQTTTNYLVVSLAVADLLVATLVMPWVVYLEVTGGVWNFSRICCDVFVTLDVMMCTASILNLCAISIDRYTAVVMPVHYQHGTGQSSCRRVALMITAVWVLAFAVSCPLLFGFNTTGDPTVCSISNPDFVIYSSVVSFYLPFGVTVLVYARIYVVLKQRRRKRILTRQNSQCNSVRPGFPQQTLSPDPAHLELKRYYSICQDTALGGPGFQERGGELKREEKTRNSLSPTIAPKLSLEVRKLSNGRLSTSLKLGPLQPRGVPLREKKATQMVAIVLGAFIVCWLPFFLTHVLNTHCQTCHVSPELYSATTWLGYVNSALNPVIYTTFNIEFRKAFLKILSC
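Cells plated overnight at 1500 cells/well, then exposed to library compounds with dopamine controls for 90 minutes at 37 degrees C. DiscoveRx reagent added for 30–60 minutes at room temperature; luminescence read, quantitative HTS format.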
MCF10A rereplic = A quantitative high throughput screen for small molecules that induce DNA re-replication in MCF 10a normal breast cells; 350,000 tested, 2.9% active; MCF 10A DNA re-replication, Hoechst nuclear intensity, 48 h; Potency, µM (top dose mostly 46.1 µM), actives largely listed as activators; AID 624296, 2012; further: nearly all actives have a fitted effect of over 50% in size
KB-V1 cytotox = qHTS assay for MDR1-selective chemotherapeutics: Primary screen using the drug-selected MDR subline cells KB-V1; Potency, µM (highest dose often 46.1 µM), hits mostly cytotoxic; 400,000 tested, 3.4% active; KB-V1 MDR cells viability, CellTiter-Glo, 72 h; further: nearly all actives have a fitted effect of over 60% in size
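Readout: CellTiter-Glo luminescence, 10 min after addition. Cells: KB-V1 MDR subline, 72 h at 37 degrees C with compound. Analysis: corrected, normalized data fitted to concentration-effect curves.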
D3 ag = qHTS of D3 Dopamine Receptor Agonist: qHTS; AID 652048, 2013; max activation, %; D3R DiscoveRx beta-arrestin cells, luminescence, 90 min; D(3) dopamine receptor (Homo sapiens), P35462; 410,000 tested, 0.58% active; in the data active means max activation above about 30%
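Cells at 1500/well, incubated overnight, then treated with pinned compounds (dopamine as control) for 90 min at 37 degrees C. DiscoveRx reagent added for 30 - 60 minutes at room temperature; luminescence read.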
SW480 rerep = A quantitative high throughput screen for small molecules that induce DNA re-replication in SW480 colon adenocarcinoma cells. 340,000 tested, 1.8% active. Potency, µM (titrated, usually from 46.1 µM), most hits filed as activators. SW480 DNA re-replication, Hoechst DNA content imaging, 48 h; further: nearly all actives have a fitted effect of over 55% in size
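SW480 cells exposed to compounds for 48 hr at 37 C, 5% CO2, then Hoechst-stained 40 min. Nuclear DNA content imaged by fluorescence scanning (405 nm excitation, 500-530 nm emission); re-replication scored as increased high-intensity nuclei.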
Numbers stand for hits. Unless noted, the call rests on the fitted dose curve; in most records, active means well fitted curve in the direction sought with a large enough effect; inconclusive means small, poorly fitted or top-dose-only effect, or another doubt; inactive means no such curve, though single readings can be large; an effect the other way counts as inactive or inconclusive.

`O=C(CSCCO)Nc1cc(C(F)(F)F)ccc1Cl` gave KB-3-1 cytotox inactive, D3 antag inactive, MCF10A rereplic inactive, KB-V1 cytotox inactive, D3 ag inactive and SW480 rerep inactive.
For COc1cc(NC(=O)CSc2ccc(-c3sc(C)nc3C)nn2)cc(OC)c1 the results were KB-3-1 cytotox inconclusive, KB-V1 cytotox inconclusive and D3 ag inactive.
Screening COC(=O)c1c(C)[nH]c(C(=O)C(C)OC(=O)C2=NNC(=O)CC2)c1C (stereo not drawn) returned KB-3-1 cytotox inconclusive, D3 antag inactive, MCF10A rereplic inactive, KB-V1 cytotox 5.8µM, D3 ag inactive and SW480 rerep inactive.
Oc1oc(-c2ccccc2)nc1C=Nc1ccccc1 was read as KB-3-1 cytotox inactive, D3 antag inactive, MCF10A rereplic inactive, KB-V1 cytotox inactive, D3 ag inactive and SW480 rerep inactive.
COc1ccc(NC(=O)c2sccc2SCc2cccc(C(F)(F)F)c2)cc1 was read as KB-3-1 cytotox inactive, D3 antag inactive, MCF10A rereplic inactive, KB-V1 cytotox 16µM, D3 ag inactive and SW480 rerep inactive.
Screening Cc1ccc(NC(=O)Cn2c(=O)c(CNc3ccccc3)cc3cc4c(cc32)OCCO4)cc1 returned KB-3-1 cytotox inconclusive, KB-V1 cytotox inactive and D3 ag inactive.
For Cc1c(C(=O)N(C)CCCCN2CCOCC2)oc2c(F)cccc12 the results were KB-3-1 cytotox inactive, D3 antag inactive, MCF10A rereplic inconclusive, KB-V1 cytotox inactive, D3 ag inactive and SW480 rerep inactive.
COCCCNC(=S)NC1CC2CCC(C1)N2Cc1ccccc1 (stereo not drawn) was read as KB-3-1 cytotox inactive, D3 antag -59.6, MCF10A rereplic inactive, KB-V1 cytotox inactive, D3 ag inactive and SW480 rerep inactive.
Cc1cc(C(=O)CN2C(=O)C(=O)N(CC(C)C)C2=O)c(C)n1C1CC1 was read as KB-3-1 cytotox inactive, D3 antag inactive, MCF10A rereplic inactive, KB-V1 cytotox 18.4µM, D3 ag inactive and SW480 rerep inconclusive.
O=C(NC1CCCN(CCc2ccccc2)C1)c1c[nH]c2ccccc12 (stereo not drawn) was read as KB-3-1 cytotox inactive, D3 antag inactive, MCF10A rereplic inactive, KB-V1 cytotox inactive, D3 ag inactive and SW480 rerep inactive.
For COc1ccc(C(=O)Nc2ccc3c(c2)N(C)C(=O)c2ccccc2S3)cc1OC the results were D3 ag inactive.
Screening CC1(C(=O)NCc2ccncc2)Cc2c(-c3cccc(C(F)(F)F)c3)ccnc2O1 (stereo not drawn) returned KB-3-1 cytotox inactive, D3 antag inactive, KB-V1 cytotox inactive and D3 ag inactive.
For COc1ccc2c(c1)NC(c1ccc(OCC(C)C)cc1)=NC(c1ccncc1)=N2 the results were KB-3-1 cytotox inactive, KB-V1 cytotox inconclusive and D3 ag inactive.
For COc1ccc(S(=O)(=O)N(C(=O)c2ccncc2)c2ccc3oc(C)c(C(C)=O)c3c2)cc1 the results were D3 ag inactive.
Screening Cc1nn(Cc2ccccc2)c(Cl)c1/C=N/NC(=O)CNc1cccc(C(F)(F)F)c1 returned KB-3-1 cytotox inactive, D3 antag inactive, MCF10A rereplic inconclusive, KB-V1 cytotox 9.2µM, D3 ag inactive and SW480 rerep inactive.
Screening COc1ccc(S(=O)(=O)N2CCOC23CCN(S(=O)(=O)c2ccccc2)CC3)cc1 returned KB-3-1 cytotox inactive, D3 antag inactive, MCF10A rereplic inactive, KB-V1 cytotox inactive, D3 ag inactive and SW480 rerep 7.3µM.
For COC(=O)c1ccc(C)c(NC(=O)CCCN2C(=O)CN(C)C2=O)c1 the results were KB-3-1 cytotox inactive, D3 antag inactive, MCF10A rereplic inactive, KB-V1 cytotox inactive, D3 ag inactive and SW480 rerep inactive.
Screening COc1ccc(C(=O)N2CCN(c3nc4c(OC)cccc4s3)CC2)cc1OC returned D3 ag inactive.
`Cn1c(CCN2CCN(c3ccccn3)CC2)nc2cc(NS(=O)(=O)c3ccc(Cl)cc3)ccc21` gave KB-3-1 cytotox inconclusive, D3 antag -69, MCF10A rereplic inconclusive, KB-V1 cytotox inactive, D3 ag inactive and SW480 rerep inconclusive.
O=C(Nc1ccc(F)cc1)C(Sc1nc2ccccc2[nH]1)c1ccccc1 (stereo not drawn) was read as KB-3-1 cytotox inconclusive, D3 antag inactive, MCF10A rereplic 11.6µM, KB-V1 cytotox inconclusive, D3 ag inactive and SW480 rerep inconclusive.
For Cc1cccc2sc(N(CCCN(C)C)C(=O)CCc3ccccc3)nc12 the results were KB-3-1 cytotox inconclusive, D3 antag inactive, MCF10A rereplic inconclusive, KB-V1 cytotox 16µM, D3 ag inactive and SW480 rerep inconclusive.
`c1ccc2c(OCCCCN3CCOCC3)cccc2c1` gave KB-3-1 cytotox inactive, D3 antag -59.7, MCF10A rereplic inconclusive, KB-V1 cytotox inactive, D3 ag inactive and SW480 rerep inactive.
`Cc1ccc(OCCN2CCCCCC2)c(C)c1` gave KB-3-1 cytotox inactive, D3 antag inconclusive, MCF10A rereplic inconclusive, KB-V1 cytotox inactive, D3 ag inactive and SW480 rerep inactive.
Cc1cccc(NC(=O)c2nc[nH]c2C(=O)N[C@@H](Cc2ccccc2)C(=O)OC(C)(C)C)c1 was read as KB-3-1 cytotox inconclusive, D3 antag inactive, MCF10A rereplic 3.7µM, KB-V1 cytotox inconclusive, D3 ag inactive and SW480 rerep inactive.
For COc1cccc(-c2nnc(NC(C)=O)o2)c1 the results were KB-3-1 cytotox inactive, D3 antag inconclusive, MCF10A rereplic inactive, KB-V1 cytotox inactive, D3 ag inactive and SW480 rerep inactive.
For Cc1ccc2oc3c(c(=O)c2c1)C(c1cccc(Br)c1)N(Cc1ccco1)C3=O (stereo not drawn) the results were KB-3-1 cytotox inactive, D3 antag -56.0, MCF10A rereplic inconclusive, KB-V1 cytotox inactive, D3 ag inactive and SW480 rerep inconclusive.
CCOc1ccccc1NC(=O)Cn1c(=O)n(CCC(=O)NCc2ccc3c(c2)OCO3)c(=O)c2ccccc21 was read as D3 ag inactive.

Source: PubChem BioAssay (National Center for Advancing Translational Sciences (NCATS))
